# Bioassay records as filed in PubChem.
# FLuc modulator: qHTS profiling assay for firefly luciferase inhibitor/activator using purifed enzyme and Km concentrations of substrates (counterscreen for miR-21 project) | Luciferin 4-monooxygenase (Photinus pyralis), P08659 | purified FLuc, Km substrates, luminescence inhibition | Potency, µM (titrated, usually from 57.5 µM), inactives show at the highest dose activity change, negative = inhibition, hits mostly inhibitors | 360,000 compounds, 6.9% hits | AID 588342, 2011;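 also: plate controls were vehicle for no effect and reference inhibitor for full effect; nearly all actives have a fitted effect of over 55% in size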
# Target sequence (P08659 whole entry, looked up): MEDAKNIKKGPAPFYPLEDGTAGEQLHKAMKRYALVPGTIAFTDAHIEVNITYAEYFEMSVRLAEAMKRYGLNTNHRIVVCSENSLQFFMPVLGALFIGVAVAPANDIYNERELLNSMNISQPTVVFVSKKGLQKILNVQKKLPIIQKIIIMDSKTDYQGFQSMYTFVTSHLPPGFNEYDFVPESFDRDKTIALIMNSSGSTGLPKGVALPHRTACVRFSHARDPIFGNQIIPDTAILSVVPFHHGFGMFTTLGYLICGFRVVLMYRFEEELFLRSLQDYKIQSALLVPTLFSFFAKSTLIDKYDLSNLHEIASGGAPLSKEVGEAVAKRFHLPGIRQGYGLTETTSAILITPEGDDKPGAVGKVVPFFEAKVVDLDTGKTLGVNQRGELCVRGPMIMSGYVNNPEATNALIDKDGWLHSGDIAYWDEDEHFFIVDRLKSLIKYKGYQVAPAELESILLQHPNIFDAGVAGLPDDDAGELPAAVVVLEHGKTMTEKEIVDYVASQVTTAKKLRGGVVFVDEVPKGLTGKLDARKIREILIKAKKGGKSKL
#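 Purified P. pyralis luciferase (10nM final) with 10uM D-luciferin and 10uM ATP (Km levels) in 50mM Tris acetate pH 7.5, 10mM Mg acetate, 0.01% Tween-20, 0.05% BSA; qHTS 6-point titration, ~60 µM downward; luminescence read.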
# ELG1 genotoxic: qHTS screen for small molecules that induce genotoxicity in human embryonic kidney (HEK293T) cells expressing luciferase-tagged ELG1; HEK293T ELG1-luciferase reporter, luminescence, 16 h; Potency, µM (top dose mostly 46 µM), for inactives: top-dose activity change, positive = activation, actives largely listed as activators; 330,000 compounds, 1.3% hits; AID 504466, 2011; also: % of control where 0% means no effect; nearly all actives have a fitted effect of over 60% in size
#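 Genotoxicity was scored as increased ELG1-luciferase reporter signal, measured by ONE-Glo luminescence (30 min, room temperature). Compound or vehicle exposure of the HEK293T reporter cells lasted 16 hr at 37°C.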
# Rab9 promoter act: qHTS Assay for Rab9 Promoter Activators. Potency, µM (top dose mostly 9.22 µM), for the others: at the top dose activation, negative = inhibition, most hits filed as activators. 320,000 compounds, 2.8% hits. Huh7 Rab9 promoter-luciferase reporter, luminescence, 24 h; also: % of control where 0% means no effect; nearly all actives have a fitted effect of over 60% in size
#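 Huh7 cells stably carrying a Rab9 promoter-luciferase reporter, 1500 cells per well in OP-MEM I with 10% FBS, treated with compound 24 hours at 37C. Luciferase activity read by luminescence after 10 minutes with Amplite reagent.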
# Luc counter: Counterscreen for Luciferase (Kinase-Glo TM) Inhibition | Potency, µM (doses to about 38.3 µM), inactives show at the top dose activity change, negative = inhibition, actives largely listed as inhibitors | AID 1379, 2008 | Kinase-Glo luciferase, ATP luminescence, 8 min | Luciferin 4-monooxygenase (Photuris pensylvanica), Q27757 | 200,000 compounds, 0.28% hits; also: % is scaled to controls: 0 for no effect and ±100 for the full control effect; nearly all actives have a fitted effect of over 60% in size
#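 Substrate mix (final 50 mM imidazole pH 7.2, 50 mM KCl, 7 mM MgCl2, 10 uM ATP, 0.01% Tween 20, 0.05% BSA) plus pin-tool compound, then Kinase-Glo detection mix; 8 min ambient, luminescence read.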
# SMN2 splice enh: qHTS Assay for Enhancers of SMN2 Splice Variant Expression | HEK293 SMN2-luciferase splicing reporter, luminescence, 30-36 h | 210,000 compounds, 2.8% hits | Potency, µM (top dose mostly 46.1 µM), for inactives: top-dose activity change, positive = activation, usual class: activators | AID 1458, 2008; also: % of control where 0% means no effect; nearly all actives have a fitted effect of over 55% in size
#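 HEK293 cells carry an SMN2 […]–luciferase reporter in which exon 7 inclusion puts luciferase in frame. Cells were plated 10-12 h before compound addition, then incubated 30-36 h at 37C. ONE-Glo luminescence was read; sodium butyrate at 4.5 mM final served as control.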
# NPC1 promoter act: qHTS Assay for NPC1 Promoter Activators; Huh7 NPC1 promoter luciferase reporter, 24 h; Potency, µM (titrated, usually from 9.22 µM), for the others: top-dose activation, hits mostly activators; 320,000 compounds, 2.4% hits; also: % of control where 0% means no effect; nearly all actives have a fitted effect of over 60% in size
#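 NPC1 promoter–luciferase Huh7 cells; 24 h compound; luminescence.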
# The depositor's hits bear a star; ? = inconclusive; / = no result shown; [ ] = dose if it differs, or a comment. A selection: hits, their analogues and other compounds. The true share with any hit is near 7.5%. Calls follow the shape of the dose curve; as a rule, active = well fitted curve in the direction sought with a large enough effect; inconclusive = small, poorly fitted or top-dose-only effect, or another doubt; inactive = no such curve, though single readings can be large; an effect the other way counts as inactive or inconclusive. Potency is read from the fitted curve at half-maximal effect.
SMILES,FLuc modulator,ELG1 genotoxic,Rab9 promoter act,Luc counter,SMN2 splice enh,NPC1 promoter act
CCc1ccc(-n2nc(CO)c(C(=O)NC(C)c3ccc(Cl)cc3)n2)cc1 (stereo not given),-18.7%,/,/,/,4.2%,/
COc1ccccc1-c1ccc(SCc2cccc(F)c2)nn1,23.9µM*,7.0%,19.0%,0.2%,22.8%,11.8%
NC(=O)c1ccccc1N/C=C/C(=O)c1ccc(Cl)cc1,0.239µM*,?,0.398µM*,?,8.91µM*,0.398µM*
O=C(NCc1ccco1)c1cc(=O)c2ccccc2o1,-4.0%,-4.4%,-5.3%,3.5%,1.7%,-5.6%
Cc1ccccc1-c1noc(N)c1C#N,-0.8%,3.6%,1.3%,-1.0%,-5.8%,6.7%
COC(=O)N[C@@H](c1cccc(F)c1)[C@@H](C)[N+](=O)[O-],/,/,/,0.8%,6.9%,/
O=C(CS(=O)(=O)c1ccccc1)N1CCc2ccccc21,15.1µM*,?,2.51µM*,-10.4%,14.1µM*,3.98µM*
CC1CCCC(C)N1C(=O)CSc1nnc(-c2cccs2)o1 (stereo not given),12µM*,?,1.58µM*,-0.8%,11.2µM*,1.12µM*
COc1ccc(-c2nnc(SCc3csc(N)n3)n2C)cc1,0.5%,1.9%,11.6%,/,/,1.2%
COc1cccc(NC(=S)N/N=C2/CCCCc3ccccc32)c1,13.5µM*,14.2%,24.1%,2.2%,28.2µM*,10.4%
Cc1csc2nc(COC(=O)c3cccc(NC(=O)COc4ccccc4Cl)c3)cc(=O)n12,1.2µM*,/,/,/,/,/
O=[N+]([O-])c1ccc(N=Nc2c(O)[nH]c3ccc(F)cc23)cc1,-22.9%,?,?,/,/,2.82µM*
Cc1cnc(NC(=O)c2sc3ccccc3c2Cl)s1,0.301µM*,0.651µM*,?,-12.6%,1µM*,?
Cc1cccc(/C=C2\CS/C(=C\c3cccc(C)c3)C2=O)c1,8.49µM*,8.3%,2.7%,15.6%,-5.7%,-3.2%
c1ccc(-c2nnsc2Sc2ccccn2)cc1,16.9µM*,4.2%,23.5%,2.4%,-11.4%,15.5%
O=C(c1ccccc1)N1CCN(CC(O)COc2cccc3ccccc23)CC1 (stereo not given),0.7%,0.0%,3.8%,/,/,2.8%
CC1(C(=O)NCCOc2ccccc2Cl)CC1(Cl)Cl (stereo not given),-0.4%,0.6%,-8.0%,/,/,-7.5%
COc1cc2ccccc2cc1C(=O)NNC(=O)c1ccccc1O,?,16.4%,7.3%,/,/,1.6%
COc1cc(/C=c2\sc3n(c2=O)CCCN=3)ccc1O,?,?,-3.6%,-5.2%,-15.4%,26.2%
Cc1ccc(-c2nnc(Nc3ccc4c(c3)OCO4)c3ccccc23)cc1S(N)(=O)=O,23.9µM*,-3.1%,-1.4%,1.3%,-26.3%,2.8%
CC1CCc2sc(C(=O)Nc3ccc(N4CCOCC4)cc3)cc2C1 (stereo not given),?,-7.1%,-2.0%,-1.0%,-26.8%,5.0%
CCOc1cccc(-c2cc(C(=O)N/N=C/c3ccc(OC)c(CN4CCOCC4)c3)c3ccccc3n2)c1,6.01µM*,-8.2%,-1.4%,3.1%,-26.8%,-4.3%
CSc1nsc(SCC(=O)Nc2ccc(F)cc2)n1,-19.8%,8.4%,5.1%,/,/,0.2%
CCCn1c2ccccc2c2cnn(CC(=O)NCc3cc(OC)ccc3OC)c(=O)c21,-5.2%,/,/,/,/,/
CCOc1ccc(-c2cc(C(=O)Nc3ccc(NC(C)=O)cc3)no2)cc1,3.5%,/,/,/,/,/
SMILES,FLuc modulator,ELG1 genotoxic,Rab9 promoter act,Luc counter,SMN2 splice enh,NPC1 promoter act
CCCC(=O)Nc1ccc(C(=O)Nc2nc(CC(=O)OCC)cs2)cc1,15.1µM*,-0.7%,-0.8%,14.0%,-3.5%,0.9%
Cc1ccc2c(Cl)c(C(=O)Nc3cc(C)on3)sc2c1,?,8.2µM*,2.24µM*,-2.3%,?,2.82µM*
Cc1ccc(NC(=O)c2sc3ncn(Cc4cccc(F)c4)c(=O)c3c2C)c(Br)c1,-2.6%,/,/,/,/,/
O=C(NCc1csc(-c2ccccc2)n1)c1cc(F)cc2c1OCOC2,19µM*,19.4%,?,/,/,?
O=C(Nc1ncc(Cc2ccccc2)s1)C1CCCO1 (stereo not given),4.26µM*,?,2.24µM*,-2.8%,5.01µM*,1.12µM*
CCOc1c2ccc(C(=O)NCc3ccc(C)cc3)cc2nn1CC,-0.5%,0.0%,-4.9%,2.7%,12.6µM*,-1.9%
Oc1ccc(O)c(Cc2nc3ccccc3s2)c1,?,-3.2%,-2.6%,-4.2%,-0.4%,-9.0%
O=C(O)c1cccc(N/N=C/c2cn(-c3ccccc3)nc2-c2cccs2)c1,1.35µM*,?,2µM*,-5.9%,14.1µM*,3.55µM*
CC#C[C@@]1(O)CC[C@H]2[C@@H]3CCC4=CC(=O)CCC4=C3[C@H](c3ccc(N(C)C)cc3)C[C@]21C,/,/,/,0.4%[17.1 µM],-22.4%[20.6 µM],/
Fc1ccc(-c2cn3ccccc3n2)cc1,2.69µM*,?,0.562µM*,/,/,0.708µM*
COc1ccc(N2Cc3cccc(C(=O)Nc4ccc(C(C)C)cc4)c3C2=O)cc1,0.269µM*,/,/,/,?,/
COc1ccc(N2CCN(S(=O)(=O)CCNC(=O)c3ccc(C(F)(F)F)cc3)CC2)cc1,-2.9%,/,/,/,/,/
Cc1cn2c(=O)cc(COc3ccccc3NC(=O)c3ccccc3C)nc2s1,1.1%,/,/,/,-4.7%,/
Cc1ccc(CNC(=O)CCCCCNC(=O)N2CCn3c2nc2ccccc23)cc1,15.1µM*,0.0%,-0.5%,/,/,-2.1%
Oc1[nH]c2ccc(Br)cc2c1N=Nc1ccc(F)cc1,1.6%,2.9%,-1.0%,/,/,5.6%
COc1ccc(-n2cc(C(=O)c3ccccc3O)cn2)cc1,0.849µM*,2.31µM*,0.501µM*,10µM*,?,?
CCOc1ccccc1NC(=O)N1CCc2c(sc3c2CCCC3)C1c1ccccc1 (stereo not given),-1.9%,/,/,/,/,/
CC(=O)N1CC=CC1(CC(C)C)C(=O)NCc1ccccn1 (stereo not given),/,/,/,-0.4%,-4.8%,/
COc1cccc(OCC(=O)NCCS(=O)(=O)N2CCN(c3ccccc3F)CC2)c1,-9.8%,/,/,/,/,/
COC(=O)C1=C(C)NC(=O)C1(NC(=O)c1cc(OC)c(OC)c(OC)c1)C(F)(F)F (stereo not given),-8.7%,/,/,/,3.0%,/
